The record followed here is PubChem BioAssay (Tox21).

A number with no mark means an inactive call. Results filed as inconclusive are left out. Active and inactive are the calls of the source. Unless noted, calls come from the whole dose curve; as a rule, active = well fitted curve in the direction sought with a large enough effect in the repeat runs; inconclusive = weak or mixed curves; inactive = no such curve, though single readings can be large; an effect the other way counts as inactive or inconclusive.

Assay [1] is described as follows: qHTS assay to identify small molecule agonists of the androgen receptor (AR) signaling pathway in the presence of an antagonist - cell viability counter screen (AID 1259379). Note: nearly all actives have a fitted effect of over 25% in size. Note: potency is the fitted concentration of half-maximal effect. In a few lines: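 Fluorescence from CellTiter-Fluor, added after 15 hr and read 1 hr later, gave cell viability. Cells were MDA-kb2 exposed to compounds (15 concentrations) in the presence of 3.0uM nilutamide at 37C, 0% CO2.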

Assay [2] can be described thus: qHTS assay to identify small molecule agonists of the estrogen receptor beta (ER-beta) signaling pathway - cell viability counter screen (AID 1259380). Note: nearly all actives have a fitted effect of over 30% in size. Note: potency is the fitted concentration of half-maximal effect. In a few lines:
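Same-well viability counter screen. Cells: ER-beta-UAS-bla HEK293T, plated 6 hr before compound, in 2% charcoal-stripped FBS. Compound exposure 16 hr, 37C; viability by CellTiter-Glo luminescence after 30 min at room temperature.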

A short description of assay [3]: qHTS assay to identify small molecule antagonists of the estrogen receptor beta (ER-beta) signaling pathway - cell viability counter screen (AID 1259382). Note: nearly all actives have a fitted effect of over 55% in size. Note: potency is the fitted concentration of half-maximal effect. A digest of the protocol:
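Following a 6 hr plating period, HEK293T cells carrying a UAS-driven beta-lactamase reporter under ER-beta control received compounds and 1nM E2 (final). After 16 hr at 37C and 2 hr substrate loading, CellTiter-Glo luminescence indicated viability.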
(In general: Quantitative high-throughput screening tests each substance at several concentrations.)

For assay [4], the target named is Estrogen receptor (Homo sapiens) (UniProt P03372). The assay can be described thus: qHTS assay to identify small molecule agonists of the estrogen receptor alpha (ER-alpha) signaling pathway in the presence of an antagonist (AID 1259383; calls by dose curve; note: top concentration of the series differs between compounds; nearly all actives have a fitted effect of over 15% in size). A digest of the protocol: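 Cells are hormone-deprived for 5 days (charcoal-stripped FBS, no phenol red), plated for 24hr, spiked with 10.0nM ICI-182,780, then dosed at 15 concentrations. After 22hr at 37C, ONE-Glo luminescence reports ERE-luciferase activity.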

Assay [5] is described as follows: qHTS assay to identify small molecule agonists or antagonists of the thyroid stimulating hormone receptor (TSHR) signaling pathway - wild type cell line counter screen (AID 1259384; calls by dose curve). A digest of the protocol:
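Wild-type HEK293 cells were plated 18 h at 37 C/5% CO2, pin-dosed with compound plus Ro20-1724 medium, held 30 min at room temperature, then given cAMP-d2 and anti-cAMP-cryptate; fluorescence was read after 1 h. Fifteen concentrations, triplicate.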

Assay [6] concerns the target Thyrotropin receptor (Homo sapiens) (UniProt P16473). The assay can be described thus: qHTS assay to identify small molecule antagonists of the thyroid stimulating hormone receptor (TSHR) signaling pathway (AID 1259385; calls by dose curve; note: nearly all actives have a fitted effect of over 20% in size; note: potency is the fitted concentration of half-maximal effect). A digest of the protocol: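 TSHR-HEK293 cells were plated and held 18 h at 37C/5% CO2, then given compound plus Ro20-1724 and stimulated with TSH at 1.5 ng/mL final. After 30 min at room temperature, cAMP was detected with cAMP-d2/anti-cAMP-cryptate (1 h) by fluorescence.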

The target of assay [7] is Progesterone receptor (Homo sapiens) (UniProt P06401). Put plainly: qHTS assay to identify small molecule agonists of the progesterone receptor (PR) signaling pathway (AID 1346784; calls by dose curve; note: nearly all actives have a fitted effect of over 30% in size; note: potency is the fitted concentration of half-maximal effect). A digest of the protocol: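 Beta-lactamase reporter read-out: after 16 hr compound treatment at 37C and a further 2 hr at room temperature with LiveBLAzer B/G FRET substrate, fluorescence was measured in PR-UAS-bla HEK 293T cells grown in 2% charcoal-stripped serum.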

For assay [8] the target is unchanged. The assay can be described thus: qHTS assay to identify small molecule antagonists of the progesterone receptor (PR) signaling pathway (AID 1346795; active = well fitted inhibition curve with a large enough effect in the signal ratio in the repeat runs, not every such curve was filed as active; the % refers to the signal ratio). A digest of the protocol: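 Read-out is fluorescence from the LiveBLAzer B/G FRET substrate, cleaved by a UAS-controlled beta-lactamase in PR-UAS-bla HEK293T cells after 16 hr exposure to compound plus 1 nM promegestone (final), followed by 2 hr at room temperature.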

The nature of assay [9]: qHTS assay to identify small molecule antagonists of the progesterone receptor (PR) signaling pathway - cell viability counter screen (AID 1346798). Note: nearly all actives have a fitted effect of over 50% in size. Note: potency is the fitted concentration of half-maximal effect. A digest of the protocol:
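HEK293T PR-UAS-bla, 2% charcoal-stripped FBS; 4 hr pre-plate; cpd + R5020, 16 h 37C; LiveBLAzer read first; then CellTiter-Glo 30 min RT, luminescence.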

Assay [10] can be described thus: qHTS assay to identify small molecule agonists of the progesterone receptor (PR) signaling pathway - cell viability counter screen (AID 1346799; calls by dose curve; note: nearly all actives have a fitted effect of over 45% in size; note: potency is the fitted concentration of half-maximal effect). In a few lines:
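Luminescence from CellTiter-Glo, added after the beta-lactamase FRET read in the same wells, gave cytotoxicity in PR-UAS-bla HEK293T cells treated with compounds for 16 hr at 37C.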

Assay [11] in a line: qHTS assay to identify small molecule antagonists of the TGF-beta/Smad signaling pathway - cell viability counter screen (AID 1346824). Note: nearly all actives have a fitted effect of over 50% in size. Note: potency is the fitted concentration of half-maximal effect. In a few lines:
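SBE-bla HEK 293T cells were plated overnight at 37 C, then given compounds in DMSO plus TGF-beta1 (added as 0.25 ng/mL solution) for 5 hr. After the bla read, CellTiter-Glo was added to the same wells and luminescence read after 30 min at room temperature.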

The nature of assay [12]: qHTS assay to identify small molecule agonists of the TGF-beta/Smad signaling pathway - cell viability counter screen (AID 1346829). Note: nearly all actives have a fitted effect of over 45% in size. Note: potency is the fitted concentration of half-maximal effect. A digest of the protocol:
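HEK 293T SBE-bla line, 5 hr compound exposure at 37 C, multiplexed CellTiter-Glo viability read by luminescence.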

The nature of assay [13]: qHTS assay to identify small molecule agonists of the TGF-beta/Smad signaling pathway (AID 1346859; active = well fitted activation curve with a large enough effect in the signal ratio in the repeat runs, not every such curve was filed as active; the % refers to the signal ratio; note: series mostly up to about 77 µM). A digest of the protocol:
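SBE-bla HEK 293T, 4,000 cells/well, plated o/n; cpd in DMSO, 5 hr, 37 C/5% CO2; B/G FRET substrate 2 hr RT; ex 405, em 460/530 nm.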

Assay [14] is described as follows: Human pregnane X receptor (PXR) small molecule agonists, qHTS cell viability counter screen (AID 1346977). Note: nearly all actives have a fitted effect of over 50% in size. Note: potency is the fitted concentration of half-maximal effect. In a few lines: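 PXR-Luc HepG2, 2,000 cells/well, 5% charcoal-stripped FBS; 5hr settle; cpd 24hr, 37C/5% CO2; CellTiter-Fluor at 23hr, read 1hr later (fluorescence).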
The nature of assay [15]: Caspase-3/7 induction in HepG2 cells by small molecules, qHTS assay (AID 1346978). Note: nearly all actives have a fitted effect of over 15% in size. Note: potency is the fitted concentration of half-maximal effect. A digest of the protocol:
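Wild-type HepG2 cells (2,000/well) were settled 5 h at 37 C, 5% CO2, then exposed to compounds in DMSO for 17 h. Caspase-3/7 activity was read by luminescence 30 min after adding Caspase-Glo 3/7 reagent at room temperature.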

Assay [16] concerns the target Androgen receptor (Homo sapiens) (UniProt P10275). The assay can be described thus: qHTS assay to identify small molecule agonists of the androgen receptor (AR) signaling pathway in the presence of an antagonist (AID 1259381; calls by dose curve; note: potency is the fitted concentration of half-maximal effect; nearly all actives have a fitted effect of over 15% in size). In a few lines: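 Cells are MDA-kb2 (human breast carcinoma, MMTV-luc, AR/GR responsive). Nilutamide is present at 3.0uM final throughout; compounds are added at 15 concentrations and incubated 16hr at 37C before ONE-Glo luminescence detection.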

Assay [17] in a line: qHTS assay to identify small molecule agonists of the estrogen receptor alpha (ER-alpha) signaling pathway in the presence of an antagonist - cell viability counter screen (AID 1259386).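 Note: cells exposed to compounds for 22 h at 37 °C before the viability read; nearly all actives have a fitted effect of over 30% in size.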 Note: potency is the fitted concentration of half-maximal effect. In a few lines: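 Cells are starved of estrogens for 5 days in charcoal-stripped serum, seeded for 24hr and co-treated with ICI-182,780 (10.0nM final) and test compounds. After 22hr at 37C, viability is read as CellTiter-Fluor fluorescence.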

Assay [18] concerns the target Thyrotropin-releasing hormone receptor (Homo sapiens) (UniProt P34981). The assay can be described thus: qHTS assay to identify small molecule antagonists of the thyrotropin-releasing hormone receptor (TRHR) signaling pathway (AID 1346877; active = well fitted inhibition curve with a large enough effect in the repeat runs, not every such curve was filed as active; note: series mostly up to about 51 µM). A digest of the protocol:
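Cells (TRHR-HEK293) are plated and kept 18 h at 37 °C/5% CO2. A calcium-sensitive dye is added for 2 h, compound follows for 5 min at room temperature, and TRH is then given at 1 nM final.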

The target is the same in assay [19]. The assay can be described thus: qHTS assay to identify small molecule agonists of the thyrotropin-releasing hormone receptor (TRHR) signaling pathway (AID 1346891; calls by dose curve; note: series mostly up to about 58 µM). A digest of the protocol: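 Intracellular calcium rise, read as fluorescence every second for 3 min, served as the agonist signal in dye-loaded HEK293 cells expressing TRHR; each compound ran at 15 concentrations in triplicate.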

Chain of Progesterone receptor (Homo sapiens) (P06401 whole entry, looked up): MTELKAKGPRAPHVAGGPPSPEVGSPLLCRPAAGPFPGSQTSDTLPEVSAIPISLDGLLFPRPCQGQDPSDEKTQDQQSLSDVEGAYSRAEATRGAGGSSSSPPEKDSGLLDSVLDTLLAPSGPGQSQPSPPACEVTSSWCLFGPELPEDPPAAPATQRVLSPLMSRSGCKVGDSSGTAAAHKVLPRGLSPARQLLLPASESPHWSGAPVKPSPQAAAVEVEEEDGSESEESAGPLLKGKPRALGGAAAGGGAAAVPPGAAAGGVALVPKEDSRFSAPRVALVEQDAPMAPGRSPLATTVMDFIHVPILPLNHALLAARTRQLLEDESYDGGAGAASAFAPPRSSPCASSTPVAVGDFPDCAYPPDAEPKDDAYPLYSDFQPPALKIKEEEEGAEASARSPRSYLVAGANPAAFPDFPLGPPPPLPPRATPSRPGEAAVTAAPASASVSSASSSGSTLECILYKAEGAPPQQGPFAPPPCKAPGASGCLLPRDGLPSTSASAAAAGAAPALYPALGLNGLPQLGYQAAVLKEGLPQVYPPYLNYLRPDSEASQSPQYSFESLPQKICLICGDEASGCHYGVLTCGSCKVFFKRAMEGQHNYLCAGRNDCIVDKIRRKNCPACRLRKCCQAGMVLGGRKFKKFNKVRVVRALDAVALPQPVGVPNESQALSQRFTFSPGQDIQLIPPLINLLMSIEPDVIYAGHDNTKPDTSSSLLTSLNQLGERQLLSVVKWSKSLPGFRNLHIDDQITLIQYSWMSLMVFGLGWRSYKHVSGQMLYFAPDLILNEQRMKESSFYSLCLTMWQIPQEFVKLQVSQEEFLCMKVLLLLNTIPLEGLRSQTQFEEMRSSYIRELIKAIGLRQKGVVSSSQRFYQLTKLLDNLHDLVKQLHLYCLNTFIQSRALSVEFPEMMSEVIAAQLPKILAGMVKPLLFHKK
Chain of Thyrotropin receptor (Homo sapiens) (P16473 whole entry, looked up): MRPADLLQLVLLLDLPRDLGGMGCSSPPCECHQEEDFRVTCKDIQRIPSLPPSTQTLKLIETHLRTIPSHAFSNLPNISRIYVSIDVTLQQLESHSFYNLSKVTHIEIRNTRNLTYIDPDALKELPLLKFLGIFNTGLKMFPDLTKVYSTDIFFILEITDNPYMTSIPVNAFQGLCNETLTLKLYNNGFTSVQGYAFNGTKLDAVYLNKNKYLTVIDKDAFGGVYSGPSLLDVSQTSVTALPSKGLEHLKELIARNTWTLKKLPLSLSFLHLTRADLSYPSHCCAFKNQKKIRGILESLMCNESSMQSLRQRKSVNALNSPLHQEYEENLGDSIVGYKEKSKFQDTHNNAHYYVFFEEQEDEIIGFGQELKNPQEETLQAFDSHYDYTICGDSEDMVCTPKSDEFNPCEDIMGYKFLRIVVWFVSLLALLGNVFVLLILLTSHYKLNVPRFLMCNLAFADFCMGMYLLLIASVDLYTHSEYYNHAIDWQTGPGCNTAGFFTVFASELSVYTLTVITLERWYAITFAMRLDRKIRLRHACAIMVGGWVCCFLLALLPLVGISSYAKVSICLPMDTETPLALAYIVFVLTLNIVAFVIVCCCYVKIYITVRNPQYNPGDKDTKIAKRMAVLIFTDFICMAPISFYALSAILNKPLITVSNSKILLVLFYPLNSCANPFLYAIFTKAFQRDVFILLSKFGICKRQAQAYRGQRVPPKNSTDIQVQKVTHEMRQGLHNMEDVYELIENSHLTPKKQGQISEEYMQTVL
Chain of Thyrotropin-releasing hormone receptor (Homo sapiens) (P34981 whole entry, looked up): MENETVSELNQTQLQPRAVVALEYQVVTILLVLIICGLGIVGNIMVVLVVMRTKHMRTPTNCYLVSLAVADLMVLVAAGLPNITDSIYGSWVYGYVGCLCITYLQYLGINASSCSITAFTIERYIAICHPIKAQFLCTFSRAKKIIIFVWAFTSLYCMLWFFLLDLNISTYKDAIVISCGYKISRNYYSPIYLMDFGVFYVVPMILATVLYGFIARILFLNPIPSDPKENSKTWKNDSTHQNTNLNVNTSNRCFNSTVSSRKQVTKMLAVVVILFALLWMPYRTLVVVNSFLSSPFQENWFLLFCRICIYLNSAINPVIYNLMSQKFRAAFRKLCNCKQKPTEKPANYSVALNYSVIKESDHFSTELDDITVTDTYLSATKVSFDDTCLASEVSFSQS
Chain of Estrogen receptor (Homo sapiens) (P03372 whole entry, looked up): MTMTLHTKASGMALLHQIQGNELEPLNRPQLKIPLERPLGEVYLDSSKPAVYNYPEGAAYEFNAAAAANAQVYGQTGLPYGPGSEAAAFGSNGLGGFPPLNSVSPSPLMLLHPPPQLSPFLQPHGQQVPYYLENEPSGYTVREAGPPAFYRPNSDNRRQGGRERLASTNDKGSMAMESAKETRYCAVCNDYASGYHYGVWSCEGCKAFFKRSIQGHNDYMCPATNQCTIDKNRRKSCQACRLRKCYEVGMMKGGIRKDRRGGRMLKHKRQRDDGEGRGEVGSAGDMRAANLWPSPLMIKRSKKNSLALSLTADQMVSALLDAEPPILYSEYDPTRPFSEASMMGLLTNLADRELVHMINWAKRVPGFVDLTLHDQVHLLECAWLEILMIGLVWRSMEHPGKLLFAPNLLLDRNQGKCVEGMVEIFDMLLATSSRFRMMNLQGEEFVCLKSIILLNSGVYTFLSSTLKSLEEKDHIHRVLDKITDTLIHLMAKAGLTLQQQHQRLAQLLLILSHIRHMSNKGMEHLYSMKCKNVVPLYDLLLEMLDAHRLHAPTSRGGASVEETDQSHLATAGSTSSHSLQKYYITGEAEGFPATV
Chain of Androgen receptor (Homo sapiens) (P10275 whole entry, looked up): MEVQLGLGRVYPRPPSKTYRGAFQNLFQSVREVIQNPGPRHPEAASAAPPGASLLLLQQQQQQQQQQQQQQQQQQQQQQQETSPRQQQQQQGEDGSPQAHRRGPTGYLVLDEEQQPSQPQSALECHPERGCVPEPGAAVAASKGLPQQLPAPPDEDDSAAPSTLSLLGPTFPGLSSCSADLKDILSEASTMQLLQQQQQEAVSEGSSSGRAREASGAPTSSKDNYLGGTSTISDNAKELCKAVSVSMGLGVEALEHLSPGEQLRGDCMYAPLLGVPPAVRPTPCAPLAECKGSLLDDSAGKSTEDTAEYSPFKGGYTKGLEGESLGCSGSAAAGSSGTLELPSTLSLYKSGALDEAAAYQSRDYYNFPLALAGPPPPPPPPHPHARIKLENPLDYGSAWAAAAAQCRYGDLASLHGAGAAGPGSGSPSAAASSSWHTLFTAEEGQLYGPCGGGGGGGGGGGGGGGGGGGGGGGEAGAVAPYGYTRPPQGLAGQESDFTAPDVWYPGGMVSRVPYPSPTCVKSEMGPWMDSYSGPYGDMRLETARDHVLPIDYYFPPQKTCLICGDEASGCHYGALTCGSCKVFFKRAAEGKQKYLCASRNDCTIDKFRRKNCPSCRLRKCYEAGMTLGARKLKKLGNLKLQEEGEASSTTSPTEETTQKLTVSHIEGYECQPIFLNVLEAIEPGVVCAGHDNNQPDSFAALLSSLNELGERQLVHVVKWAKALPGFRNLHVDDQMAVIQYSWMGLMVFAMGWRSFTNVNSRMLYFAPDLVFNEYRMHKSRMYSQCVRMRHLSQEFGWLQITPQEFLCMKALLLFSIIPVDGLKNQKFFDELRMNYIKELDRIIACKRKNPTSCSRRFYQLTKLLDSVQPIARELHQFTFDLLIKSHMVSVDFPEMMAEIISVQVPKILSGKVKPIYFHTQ

Turning to `O=C(CCCN1CCC2(CC1)C(=O)NCN2c1ccccc1)c1ccc(F)cc1`, the Potency result in assay [1], in assay [3], in [4], in [6], in assay [7] and in assay [8] was “inactive” in each case. Besides, the Potency result in [9], in assay [10], in [11], in assay [12] and in assay [15] was “inactive” throughout. In addition, the Potency in assay [2] is 13.3 µM (active); in assay [14], 6.68 µM (active). The molecule was classed as inactive in assay [5] and in assay [13].

On to `N#CC(Cl)Cl`, for which the Potency entry in [1], in assay [2], in assay [6], in assay [17], in assay [8] and in assay [9] was “inactive” each time. Besides, the Potency entry in assay [10], in assay [11], in [12], in assay [18], in assay [19] and in [14] was “inactive” in each case. Moreover, the Potency entry in assay [15] was “inactive”. Moreover, the values for the Potency in assay [16] and in assay [7] were 47.3 µM (active) and 5.3 µM (active), respectively. For the same molecule, in assay [13], the molecule was called inactive.

For `Clc1ccc(-c2ccccc2)cc1`, the Potency result in [1], in assay [2], in [3], in assay [4], in [6] and in assay [17] was “inactive” each time. For the same molecule, the Potency entry in assay [7], in assay [8], in [9], in assay [10], in assay [11] and in assay [12] was “inactive” each time. The Potency result in assay [18], in [19], in [14] and in assay [15] was “inactive” in each case. For the same molecule, the outcome in [5] and in assay [13] was inactive.

Regarding `O=S(=O)(c1ccc(Cl)cc1)c1ccc(Cl)cc1`, the Potency result in assay [1], in assay [2], in [3], in [4], in assay [17] and in assay [11] was “inactive” throughout. The Potency result in assay [12], in [14] and in assay [15] was “inactive” in each case. Further, the molecule was called inactive in [5] and in [13].

`CCC[CH2][Sn]([CH2]CCC)([CH2]CCC)[O]C(=O)c1ccccc1`: the Potency is 1.72 µM (active) in assay [1]; 1.54 µM (active) in assay [2]; 1.93 µM (active) in assay [3]; 17.2 µM (active) in [6]; 10.9 µM (active) in assay [17]; 2.17 µM (active) in assay [9]. The Potency was 2.43 µM (active) in [10]; 3.47 µM (active) in [11]; 2.45 µM (active) in assay [12]; 1.22 µM (active) in [14]; 3.06 µM (active) in assay [15]. Also, in [4], the Potency entry was “inactive”.

Regarding `CCOCn1c(-c2ccc(Cl)cc2)c(C#N)c(Br)c1C(F)(F)F`, the Potency in assay [1] is 6.86 µM (active); in [2], 27.3 µM (active); in [3], 34.4 µM (active); in [17], 8.63 µM (active); in assay [9], 12.2 µM (active); in assay [10] it was 12.2 µM (active). Also, in [14], the Potency is 0.864 µM (active). For the same molecule, the Potency entry in assay [4], in assay [18], in assay [19] and in assay [15] was “inactive” throughout. Also, the call in [5] was inactive.

Regarding `COC12CC[C@@]3(C[C@@H]1C(C)(O)C(C)(C)C)[C@H]1Cc4ccc(O)c5c4[C@@]3(CCN1CC1CC1)[C@H]2O5` (stereo partly drawn), the Potency in assay [1] was 60.7 µM (active); in assay [2], 27.1 µM (active); in assay [3] it was 54.1 µM (active); in assay [17], 60.7 µM (active); in assay [9], 43 µM (active); in [10] it was 38.3 µM (active). The Potency in assay [11] is 48.6 µM (active); in assay [12] it was 38.6 µM (active); in assay [14], 54.1 µM (active); in [15], 60.7 µM (active). The Potency result in [4] and in assay [6] was “inactive” throughout. Besides, the outcome in assay [5] and in assay [13] was inactive.
